From PubChem BioAssay AID933 (National Center for Advancing Translational Sciences (NCATS), 2007)
Results filed as inconclusive are left out. Active and inactive are the calls of the source. The call rests on the fitted dose curve; in most records, active means well fitted activation curve with a large enough effect in the signal ratio, with a control signal flat; inconclusive means small, poorly fitted or top-dose-only effect, or a change in a side signal; inactive means flat fitted curve, though single readings scatter; the % refers to the signal ratio.

Each compound was assayed against Thyrotropin receptor (Homo sapiens) (UniProt P16473) (assay: Secondary Concentration-Response Assay for Agonists of the Thyroid Stimulating Hormone Receptor: HTRF Activity Detection). Conditions: HEK293-TSHR cells, cAMP HTRF ratio, 30 min; series mostly up to 91.7 µM; activation: at the top concentration.
Outline: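 cAMP accumulation was detected by antibody-based HTRF, excitation 330 nm, emissions 615 and 660 nm. Compounds acted for 30 min at room temperature on stably TSHR-transfected HEK 293 cells, with phosphodiesterase inhibitor RO 20-1724 (100 uM) in the medium.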
Potency means the concentration at half of the fitted maximal effect.
Wherever activation is given: % of control where 0% means no effect.

Sequence of Thyrotropin receptor (Homo sapiens) (P16473 whole entry, looked up): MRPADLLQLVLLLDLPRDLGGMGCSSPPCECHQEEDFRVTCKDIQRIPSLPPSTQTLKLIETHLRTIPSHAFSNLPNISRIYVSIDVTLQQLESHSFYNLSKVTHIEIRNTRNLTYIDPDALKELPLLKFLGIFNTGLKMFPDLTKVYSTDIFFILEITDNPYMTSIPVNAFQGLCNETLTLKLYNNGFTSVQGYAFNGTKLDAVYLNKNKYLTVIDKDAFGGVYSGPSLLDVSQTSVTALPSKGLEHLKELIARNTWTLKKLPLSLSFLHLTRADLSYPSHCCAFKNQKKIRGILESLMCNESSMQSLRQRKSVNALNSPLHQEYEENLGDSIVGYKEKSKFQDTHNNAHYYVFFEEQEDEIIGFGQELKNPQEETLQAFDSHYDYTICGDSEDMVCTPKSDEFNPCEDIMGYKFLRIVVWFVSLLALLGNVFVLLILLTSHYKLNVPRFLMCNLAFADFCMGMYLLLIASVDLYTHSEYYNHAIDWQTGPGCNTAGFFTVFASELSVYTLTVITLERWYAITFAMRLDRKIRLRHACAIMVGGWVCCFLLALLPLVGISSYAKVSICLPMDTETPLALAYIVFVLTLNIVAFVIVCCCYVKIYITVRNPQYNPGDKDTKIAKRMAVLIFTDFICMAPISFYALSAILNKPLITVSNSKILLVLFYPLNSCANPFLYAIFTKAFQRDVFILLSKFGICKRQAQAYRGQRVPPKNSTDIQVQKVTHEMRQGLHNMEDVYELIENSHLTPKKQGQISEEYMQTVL

| Structure (SMILES) | activation | Potency |
| --- | --- | --- |
| O=C1c2ccccc2NC(c2ccc(OCc3ccccc3)c(OCc3ccccc3)c2)N1Cc1ccco1 (stereo unspecified) | 1.04% (inactive) |  |
| COc1ccc(C2Nc3ccc(NC(=O)CO)cc3C(=O)N2Cc2cccc(Cl)c2)cc1COc1ccc(NC(C)=O)cc1 (stereo unspecified) |  | 5.62 µM (active) |
| COc1ccc(C2Nc3ccccc3C(=O)N2Cc2ccccc2)cc1CSc1ccccn1 (stereo unspecified) | 0.775% (inactive) |  |
| COc1ccc(S(=O)(=O)NCCC(=O)NCc2ccc(F)cc2)cc1 | -0.0801% [at 0.00035 µM] (inactive) |  |
| CCOC(=O)COc1c(OC)cc(Cl)cc1C1Nc2ccccc2C(=O)N1c1ccc(F)cc1 (stereo unspecified) | 0.758% (inactive) |  |
| COc1ccc(CN(Cc2ccccc2)C(=O)c2ccc(O)cc2)cc1COc1ccc(NC(C)=O)cc1 |  | 28.2 µM (active) |
| O=C(CN1C(=O)NC2(CCCCC2)C1=O)NCCC1=CCCCC1 | 1.34% [at 0.00035 µM] (inactive) |  |
| O=C1c2ccccc2NC(c2ccc(Cl)cc2Cl)N1Cc1ccccc1 (stereo unspecified) | 1.15% (inactive) |  |
| O=C(c1ccccc1O)N(Cc1ccco1)Cc1ccco1 | 6.56% (inactive) |  |
| COc1cc(C2Nc3ccccc3C(=O)N2Cc2ccco2)cc(OC)c1OC (stereo unspecified) | 2.24% (inactive) |  |
| Cc1cc(Cl)c(S(=O)(=O)Nc2ccc3c(c2)OCO3)cc1OCC(N)=O | -1.33% [at 0.00035 µM] (inactive) |  |
| Cc1occc1-c1nnc(SCC(=O)NCc2ccc3c(c2)OCO3)n1CC(C)C | 0.411% [at 0.00035 µM] (inactive) |  |
| Cc1ccccc1N1CCN(c2ncnc3c2cnn3Cc2ccc(Cl)cc2)CC1 | -0.314% [at 0.00035 µM] (inactive) |  |
| COc1ccc(C2Nc3ccccc3C(=O)N2c2ccc(F)cc2)cc1Cn1nnc2ccccc21 (stereo unspecified) | 2.13% (inactive) |  |
| COc1ccc(C2Nc3ccccc3C(=O)N2Cc2ccccc2)cc1OCc1ccc(NC(C)=O)cc1 (stereo unspecified) | 11.9% (inactive) |  |
| CC(C)CC(=O)Nc1cccc(-c2cn3ccsc3n2)c1 | 0.105% [at 0.00035 µM] (inactive) |  |
| CSc1nc(NC(C)(C)C)nc(Oc2ccc(=O)[nH]n2)n1 | -0.106% [at 0.00035 µM] (inactive) |  |
| CC(=O)Nc1ccc(OCc2cccc(C3Nc4ccccc4C(=O)N3Cc3ccco3)c2)cc1 (stereo unspecified) | 6.27% (inactive) |  |

| Structure (SMILES) | activation | Potency |
| --- | --- | --- |
| CCOC(=O)COc1ccccc1C1Nc2ccccc2C(=O)N1c1cccc(Cl)c1 (stereo unspecified) | 4.3% (inactive) |  |
| CCN(CC)CCN1C(=O)c2ccccc2NC1c1ccc(N(C)C)cc1 (stereo unspecified) | 1.45% (inactive) |  |
| O=C(COC(=O)C1c2ccccc2Oc2ccccc21)Nc1ccc2c(c1)OCO2 | 0.151% [at 0.00035 µM] (inactive) |  |
| COc1ccc(C(=O)N(Cc2ccccc2)Cc2ccc(OC)c(COc3ccc(NC(C)=O)cc3)c2)cc1 |  | 12.6 µM (active) |
| COc1ccc(C2Nc3ccccc3C(=O)N2Cc2cccc(Cl)c2)cc1COc1ccc(NC(C)=O)cc1 (stereo unspecified) |  | 2.82 µM (active) |
| CCN(CC)CCN1C(=O)c2ccccc2NC1c1cccc(F)c1 (stereo unspecified) | 1.11% (inactive) |  |
| CCCN1C(=O)c2ccccc2NC1c1ccc(OC)cc1OC (stereo unspecified) | 3.69% (inactive) |  |
| COc1ccc(C2Nc3ccccc3C(=O)N2Cc2ccco2)cc1COc1ccc(F)cc1 (stereo unspecified) | 0.829% (inactive) |  |
| COc1ccc2c(c1)C1(Nc3ccccc3C(=O)N1c1ccccc1)C(=O)N2 (stereo unspecified) | 0.63% (inactive) |  |
| Cc1occc1-c1nnc(SCC(=O)Nc2ccccc2)n1C(C)c1ccccc1 (stereo unspecified) | 0.0209% [at 0.00035 µM] (inactive) |  |
| COc1ccc(CN(Cc2ccccc2)C(C)=O)cc1COc1ccc(NC(C)=O)cc1 | 5.35% (inactive) |  |
| COc1ccc(CN(Cc2ccccc2)C(=O)CN2CCN(C)CC2)cc1COc1ccc(NC(C)=O)cc1 | 8.23% (inactive) |  |
| CN(Cc1ccco1)C(=O)Cn1c(=O)oc2cc(S(=O)(=O)NCc3ccccc3)ccc21 | 0.961% [at 0.00035 µM] (inactive) |  |
| O=C(c1cc(-c2cccs2)on1)N1CCCc2ccccc21 | 0.238% [at 0.00035 µM] (inactive) |  |
| CC(=O)N1CCCc2cc(S(=O)(=O)N(CC(C)C)CC(C)C)ccc21 | -0.0207% [at 0.00035 µM] (inactive) |  |
| CCN(CC)CCN1C(=O)c2ccccc2NC1c1ccc(OC)c(COc2ccc(NC(C)=O)cc2)c1 (stereo unspecified) | 2.5% (inactive) |  |
| CCCN1C(=O)c2ccccc2NC1c1ccc(OC)c(CSc2ccccn2)c1 (stereo unspecified) | 3.44% (inactive) |  |
| CCOc1cc(C2Nc3ccccc3C(=O)N2Cc2ccco2)ccc1OCc1ccccc1Cl (stereo unspecified) | 0.379% (inactive) |  |
